Measurements from PubChem BioAssay.
Activity calls are given as the source filed them.

Key:
[1] = A549 cell viability effects, profiling panel, calcein-AM fluorescence, 48 h, basal (AID 1162); conditions: higher = more signal
[2] = adipocyte viability effects, profiling panel, cell-based, 3T3-L1 adipocytes, calcein-AM fluorescence, 48 h, basal (AID 1163); conditions: 3T3-L1 adipocytes viability, higher = more signal
[3] = HepG2 cell viability effects, profiling panel, calcein-AM fluorescence, 48 h, basal (AID 1164); conditions: higher = more signal
[4] = MM1S cell viability effects, profiling panel, calcein-AM fluorescence, 48 h, basal (AID 1165); conditions: higher = more signal;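 note: viability of MM1S multiple myeloma cells under basal unstimulated conditions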
[5] = basal RPMI8226 viability, no added stimulus, profiling panel, cell-based, calcein-AM fluorescence, 48 h, PK04 Diversity Set (AID 1166); conditions: RPMI8226 myeloma viability, higher = more signal;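 note: cells grown under basal conditions without added stimulus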
[6] = basal HepG2 mitochondrial membrane potential changes, profiling panel, cell-based, JC-1 fluorescence, 24 h, 100 nL compound (AID 1167); conditions: higher = more signal
[7] = basal 3T3-L1 adipocyte mitochondrial potential changes, profiling panel, cell-based, JC-1 fluorescence, 3T3-L1 adipocytes, 24 h, 100 nL compound (AID 1168); conditions: JC-1 mitochondrial fluorescence, higher = more signal, called active from +8 up or from −8 down
[8] = basal RPMI8226 mitochondrial membrane potential changes, profiling panel, cell-based, JC-1 fluorescence, 24 h, 100 nL compound (AID 1169); conditions: RPMI8226 myeloma, JC-1 mitochondrial potential fluorescence, higher = more signal
[9] = basal MM1S mitochondrial membrane potential changes, profiling panel, cell-based, JC-1 fluorescence, 24 h, 100 nL compound (AID 1170); conditions: higher = more signal
[10] = A549 lung cancer cell viability effects, profiling panel, resazurin fluorescence, 24 h, PK04 Diversity Set (AID 1171); conditions: higher = more signal, called active from +8 up or from −8 down
Note: test concentration not given here.

Structure (SMILES) | z-score [1] | z-score [2] | z-score [3] | z-score [4] | z-score [5] | z-score [6] | z-score [7] | z-score [8] | z-score [9] | z-score [10]
Cc1ccc([C@@H]2C[C@@H](Sc3ccccc3)[C@H](C(=O)O)CN2S(=O)(=O)c2ccc(C)cc2)cc1 | -0.687 | 0.154 | -0.316 | -0.681 | -3.33 | -1.2 | -0.183 (inactive) | -0.268 | 0.928 | 0.39 (inactive)
NC(=O)NCC#Cc1ccc2c(c1)[C@]1(C(=O)N2)[C@H](C(=O)Nc2nc3ccccc3s2)[C@H]2C(=O)O[C@H](c3ccccc3)[C@H](c3ccccc3)N2[C@@H]1c1ccccc1OCCO | -0.38 | 2.01 | 0.374 | -0.513 | -1.12 | -3.23 | 2.92 (inactive) | -0.517 | -0.815 | 0.28 (inactive)
CC(C)C(=C=CC[C@@H](O)c1ccc(OCCO)cc1)C[C@@H](O)c1ccccn1 | -0.343 | -1.03 | 0.411 | -0.473 | -0.3 | -0.737 | 0.00461 (inactive) | 0.0263 | -0.698 | -0.287 (inactive)
CCCc1cc2c(n1Cc1cc(F)cc(F)c1)C(C)C1CN(C(=O)c3ccccc3)C(C)(C(=O)OC)C21 (stereo not given) | -0.679 | 0.149 | -0.237 | -1.7 | -4.39 | 2.5 | -1.98 (inactive) | -0.904 | -1.79 | -0.675 (inactive)
C=CCN1C(=O)[C@@]2(CC=C)N=C(c3ccc(OCCCO)cc3)O[C@H]2c2ccccc21 | 0.248 | 1.68 | -0.515 | -3.41 | -3.72 | 1.62 | 2.61 (inactive) | -1.02 | -2.1 | -2.08 (inactive)
Cc1ccccc1C(O)C1C=CC2C(=O)N(c3ccccc3)C(=O)C2N1Nc1ccc(C(C)C)cc1 (stereo not given) | -0.0475 | -0.127 | -0.169 | -0.136 | -0.727 | -2.15 | -1.8 (inactive) | -0.754 | -0.0109 | -1.41 (inactive)
CC(C)c1ccc(NN2C(C(O)c3ccc(B(O)O)cc3)C=CC3C(=O)N(c4ccccc4)C(=O)C32)cc1 (stereo not given) | -1.34 | -0.386 | -1.28 | -0.571 | -0.587 | -1.75 | -1.56 (inactive) | -0.894 | 0.00559 | -0.212 (inactive)
CC1CC/C=C\[C@H]2OC34C=CCN(C(C)(C)C)C(=O)[C@H]3N(CCO)C(=O)[C@@H]4C2C(=O)O1 (stereo not given in full) | -0.986 | 1.09 | -0.593 | 1.16 | -0.197 | -0.669 | -0.354 (inactive) | -0.0147 | 0.927 | 0.283 (inactive)
CCC[C@@H]1C[C@@]1(CCC)[C@@H](NC(=O)c1ccccc1)c1cccc(Cl)c1 | -0.927 | -0.546 | -0.0147 | -1.78 | -0.385 | 0.909 | 0.349 (inactive) | 0.466 | -0.0307 | 0.908 (inactive)
Cc1ccc(S[C@]2(C(=O)NCCCN(C)C)CC(=O)N(Cc3cc(C(F)(F)F)cc(C(F)(F)F)c3)[C@@H]2c2ccc(CO)cc2I)cc1 | 0.0371 | -0.787 | 0.241 | -2.19 | -2 | -0.547 | 0.669 (inactive) | -0.442 | -2.03 | -0.335 (inactive)
CC(=O)NCCCC[C@@H]1NC(=O)[C@@H]2C[C@H](C(=O)NCCCCCNC(=O)CS)[C@H](c3cccc(OCCO)c3)N2C1=O | 0.189 | 0.767 | -0.884 | 0.28 | 0.403 | -1.12 | -0.843 (inactive) | 0.436 | -0.892 | 0.131 (inactive)
CCCC=C(CCC)[C@@H](NC(=O)c1cccs1)c1ccc(C(F)(F)F)cc1 | -1.43 | 0.203 | -0.809 | -1.41 | -4.35 | 1.34 | -0.229 (inactive) | -0.393 | -1.71 | 1.73 (inactive)
COc1cc(NN2C(C(O)c3ccco3)C=CC3C(=O)N(c4ccccc4)C(=O)C32)cc(OC)c1OC (stereo not given) | -0.5 | 0.117 | -0.337 | 0.0511 | -0.307 | -0.955 | -0.967 (inactive) | 0.187 | -1.31 | -1.54 (inactive)
CC(C)C(O)C1C=CC2C(=O)NC(=O)C2N1Nc1ccc(Cl)cc1Cl (stereo not given) | -1.06 | -0.699 | -0.401 | -0.687 | -0.644 | -2.25 | -1.12 (inactive) | -0.161 | -0.143 | -0.883 (inactive)
COc1ccc(CCNC(=O)[C@@]2(Sc3ccc(C)cc3)CC(=O)N(C3Cc4ccccc4C3)[C@@H]2c2ccc(CO)cc2I)cc1 | 2.04 | 0.129 | 0.082 | -2.56 | -1.99 | 0.26 | -0.279 (inactive) | -0.597 | -0.565 | 0.86 (inactive)
C=CCOC(=O)[C@H]1[C@@H]2C(=O)O[C@@H](c3ccccc3)[C@@H](c3ccccc3)N2[C@@H](c2ccc(OCCOC(=O)[C@H]3C[C@H]4C(=O)N[C@@H](CCCCNC(C)=O)C(=O)N4[C@H]3c3cccc(OCCO)c3)cc2)[C@]12C(=O)Nc1ccccc12 | -0.112 | 0.457 | -0.696 | -0.297 | 0.728 | -0.235 | 1.91 (inactive) | -0.0898 | -0.67 | 0.319 (inactive)
